# What was measured:
# Assay in all cases: SPOT peptide array binding signal intensity (averaged, normalized) (arbitrary units (background-subtracted, floor 0; scale differs between SH3 domains)); higher = stronger binding of the SH3 domain to the peptide
# CaNbp2 = target: CaNbp2
# Outline: (§1)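 GST-SH3 fusions from four yeast species, purified on glutathione Sepharose, were incubated at 10 μg/ml overnight at 4°C on membranes of synthetic 15-mer peptides in which cysteines were replaced with serines. Binding signal is the normalized, background-subtracted spot intensity averaged over replicates, in domain-specific arbitrary units.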
# CaRvs167 = target: CaRvs167
# Outline: as §1
# CaRvs167-3 = target: CaRvs167-3
# Outline: as §1
# CaSho1 = target: CaSho1
# Outline: as §1
# CaSla1-D1-D2 = target: CaSla1-D1-D2
# Outline: as §1
# CaSla1-D3 = target: CaSla1-D3
# Outline: as §1
# ScAbp1 = target: ScAbp1
# Outline: as §1
# ScBbc1 = target: ScBbc1
# Outline: as §1
# ScBem1-D1 = target: ScBem1-D1
# Outline: as §1
# ScBzz1-D1 = target: ScBzz1-D1
# Outline: as §1
# ScBzz1-D2 = target: ScBzz1-D2
# Outline: as §1
# ScCyk3 = target: ScCyk3
# Outline: as §1
# ScFus1 = target: ScFus1
# Outline: as §1
# ScHof1 = target: ScHof1
# Outline: as §1
# ScHse1 = target: ScHse1
# Outline: as §1
# ScLsb1 = target: ScLsb1
# Outline: as §1
# ScLsb2 = target: ScLsb2
# Outline: as §1
# ScLsb3 = target: ScLsb3
# Outline: as §1
# ScLsb4 = target: ScLsb4
# Outline: as §1
# ScMyo3 = target: ScMyo3
# Outline: as §1
# ScMyo5 = target: ScMyo5
# Outline: as §1
# ScNbp2 = target: ScNbp2
# Outline: as §1
# ScPex13 = target: ScPex13
# Outline: as §1
# ScRvs167 = target: ScRvs167
# Outline: as §1
# ScSho1 = target: ScSho1
# Outline: as §1
# ScSla1-D1-D2 = target: ScSla1-D1-D2
# Outline: as §1
# ScSla1-D3 = target: ScSla1-D3
# Outline: as §1
# SpAbp1-D1 = target: SpAbp1-D1
# Outline: as §1
# SpBbc1 = target: SpBbc1
# Outline: as §1
# SpBzz1-D1 = target: SpBzz1-D1
# Outline: as §1
# SpBzz1-D2 = target: SpBzz1-D2
# Outline: as §1
# SpCyk3 = target: SpCyk3
# Outline: as §1
# SpHof1 = target: SpHof1
# Outline: as §1
# SpHof1-2 = target: SpHof1-2
# Outline: as §1
# SpHof1-3 = target: SpHof1-3
# Outline: as §1
# SpHse1 = target: SpHse1
# Outline: as §1
# SpLsb1 = target: SpLsb1
# Outline: as §1
# SpLsb4 = target: SpLsb4
# Outline: as §1
# SpMyo1 = target: SpMyo1
# Outline: as §1
# SpNbp2 = target: SpNbp2
# Outline: as §1
# SpPex13 = target: SpPex13
# Outline: as §1
# SpRvs167 = target: SpRvs167
# Outline: as §1
# SpSla1-D1-D2 = target: SpSla1-D1-D2
# Outline: as §1
# SpSla1-D3 = target: SpSla1-D3
# Outline: as §1
# AgAbp1 = target: AgAbp1
# Outline: as §1
# AgBbc1 = target: AgBbc1
# Outline: as §1
# AgBem1-D1 = target: AgBem1-D1
# Outline: as §1
# AgBzz1-D1 = target: AgBzz1-D1
# Outline: as §1
# AgBzz1-D2 = target: AgBzz1-D2
# Outline: as §1
# AgCyk3 = target: AgCyk3
# Outline: as §1
# AgFus1 = target: AgFus1
# Outline: as §1
# AgHof1 = target: AgHof1
# Outline: as §1
# AgHse1 = target: AgHse1
# Outline: as §1
# AgLsb1 = target: AgLsb1
# Outline: as §1
# AgLsb4 = target: AgLsb4
# Outline: as §1
# AgMyo5 = target: AgMyo5
# Outline: as §1
# AgNbp2 = target: AgNbp2
# Outline: as §1
# AgRvs167 = target: AgRvs167
# Outline: as §1
# AgSho1 = target: AgSho1
# Outline: as §1
# AgSla1-D1-D2 = target: AgSla1-D1-D2
# Outline: as §1
# AgSla1-D3 = target: AgSla1-D3
# Outline: as §1
# CaAbp1-D1 = target: CaAbp1-D1
# Outline: as §1
# CaAbp1-D2 = target: CaAbp1-D2
# Outline: as §1
# CaBbc1 = target: CaBbc1
# Outline: as §1
# CaBem1-D1 = target: CaBem1-D1
# Outline: as §1
# CaBzz1-D1 = target: CaBzz1-D1
# Outline: as §1
# CaBzz1-D2 = target: CaBzz1-D2
# Outline: as §1
# CaCyk3 = target: CaCyk3
# Outline: as §1
# CaFus1 = target: CaFus1
# Outline: as §1
# CaHof1 = target: CaHof1
# Outline: as §1
# CaHse1 = target: CaHse1
# Outline: as §1
# CaLsb1 = target: CaLsb1
# Outline: as §1
# CaLsb4 = target: CaLsb4
# Outline: as §1
# CaMyo5 = target: CaMyo5
# Outline: as §1
binder,measurement,setting,value
GATNNAPTLPKRKNP,SPOT peptide array binding signal intensity,CaNbp2,≤ 0
same,SPOT peptide array binding signal intensity,CaRvs167,125
same,SPOT peptide array binding signal intensity,CaRvs167-3,3.25
same,SPOT peptide array binding signal intensity,CaSho1,≤ 0
same,SPOT peptide array binding signal intensity,CaSla1-D1-D2,47
same,SPOT peptide array binding signal intensity,CaSla1-D3,≤ 0
same,SPOT peptide array binding signal intensity,ScAbp1,120
same,SPOT peptide array binding signal intensity,ScBbc1,7.12
same,SPOT peptide array binding signal intensity,ScBem1-D1,≤ 0
same,SPOT peptide array binding signal intensity,ScBzz1-D1,10.5
same,SPOT peptide array binding signal intensity,ScBzz1-D2,12.5
same,SPOT peptide array binding signal intensity,ScCyk3,≤ 0
same,SPOT peptide array binding signal intensity,ScFus1,6.5
same,SPOT peptide array binding signal intensity,ScHof1,0.25
same,SPOT peptide array binding signal intensity,ScHse1,27.2
same,SPOT peptide array binding signal intensity,ScLsb1,242
same,SPOT peptide array binding signal intensity,ScLsb2,3.5
same,SPOT peptide array binding signal intensity,ScLsb3,4610
same,SPOT peptide array binding signal intensity,ScLsb4,2740
same,SPOT peptide array binding signal intensity,ScMyo3,≤ 0
same,SPOT peptide array binding signal intensity,ScMyo5,≤ 0
same,SPOT peptide array binding signal intensity,ScNbp2,4.5
same,SPOT peptide array binding signal intensity,ScPex13,182
same,SPOT peptide array binding signal intensity,ScRvs167,960
same,SPOT peptide array binding signal intensity,ScSho1,≤ 0
same,SPOT peptide array binding signal intensity,ScSla1-D1-D2,20.8
same,SPOT peptide array binding signal intensity,ScSla1-D3,≤ 0
same,SPOT peptide array binding signal intensity,SpAbp1-D1,102
same,SPOT peptide array binding signal intensity,SpBbc1,1
same,SPOT peptide array binding signal intensity,SpBzz1-D1,286
same,SPOT peptide array binding signal intensity,SpBzz1-D2,0.25
same,SPOT peptide array binding signal intensity,SpCyk3,≤ 0
same,SPOT peptide array binding signal intensity,SpHof1,2.75
same,SPOT peptide array binding signal intensity,SpHof1-2,0.625
same,SPOT peptide array binding signal intensity,SpHof1-3,65.5
same,SPOT peptide array binding signal intensity,SpHse1,11
same,SPOT peptide array binding signal intensity,SpLsb1,118
same,SPOT peptide array binding signal intensity,SpLsb4,6350
same,SPOT peptide array binding signal intensity,SpMyo1,≤ 0
same,SPOT peptide array binding signal intensity,SpNbp2,2
same,SPOT peptide array binding signal intensity,SpPex13,3.5
same,SPOT peptide array binding signal intensity,SpRvs167,1270
same,SPOT peptide array binding signal intensity,SpSla1-D1-D2,7
same,SPOT peptide array binding signal intensity,SpSla1-D3,15
GSKSGPPPRPKKPST,SPOT peptide array binding signal intensity,AgAbp1,94
same,SPOT peptide array binding signal intensity,AgBbc1,780
same,SPOT peptide array binding signal intensity,AgBem1-D1,66.5
same,SPOT peptide array binding signal intensity,AgBzz1-D1,524
same,SPOT peptide array binding signal intensity,AgBzz1-D2,102
same,SPOT peptide array binding signal intensity,AgCyk3,≤ 0
same,SPOT peptide array binding signal intensity,AgFus1,23
same,SPOT peptide array binding signal intensity,AgHof1,39.2
same,SPOT peptide array binding signal intensity,AgHse1,≤ 0
same,SPOT peptide array binding signal intensity,AgLsb1,≤ 0
same,SPOT peptide array binding signal intensity,AgLsb4,≤ 0
same,SPOT peptide array binding signal intensity,AgMyo5,0.25
same,SPOT peptide array binding signal intensity,AgNbp2,37
same,SPOT peptide array binding signal intensity,AgRvs167,≤ 0
same,SPOT peptide array binding signal intensity,AgSho1,20
same,SPOT peptide array binding signal intensity,AgSla1-D1-D2,9
same,SPOT peptide array binding signal intensity,AgSla1-D3,7.5
same,SPOT peptide array binding signal intensity,CaAbp1-D1,328
same,SPOT peptide array binding signal intensity,CaAbp1-D2,189
same,SPOT peptide array binding signal intensity,CaBbc1,825
same,SPOT peptide array binding signal intensity,CaBem1-D1,13
same,SPOT peptide array binding signal intensity,CaBzz1-D1,1530
same,SPOT peptide array binding signal intensity,CaBzz1-D2,388
same,SPOT peptide array binding signal intensity,CaCyk3,36.5
same,SPOT peptide array binding signal intensity,CaFus1,42
same,SPOT peptide array binding signal intensity,CaHof1,1.5
same,SPOT peptide array binding signal intensity,CaHse1,0.5
same,SPOT peptide array binding signal intensity,CaLsb1,0.5
same,SPOT peptide array binding signal intensity,CaLsb4,≤ 0
same,SPOT peptide array binding signal intensity,CaMyo5,0.5
same,SPOT peptide array binding signal intensity,CaNbp2,27
same,SPOT peptide array binding signal intensity,CaRvs167,≤ 0
same,SPOT peptide array binding signal intensity,CaRvs167-3,3.5
same,SPOT peptide array binding signal intensity,CaSho1,29.5
same,SPOT peptide array binding signal intensity,CaSla1-D1-D2,130
same,SPOT peptide array binding signal intensity,CaSla1-D3,230
same,SPOT peptide array binding signal intensity,ScAbp1,234
same,SPOT peptide array binding signal intensity,ScBbc1,97.8
same,SPOT peptide array binding signal intensity,ScBem1-D1,15
same,SPOT peptide array binding signal intensity,ScBzz1-D1,48.5
same,SPOT peptide array binding signal intensity,ScBzz1-D2,72
same,SPOT peptide array binding signal intensity,ScCyk3,1
same,SPOT peptide array binding signal intensity,ScFus1,6.5
same,SPOT peptide array binding signal intensity,ScHof1,1.75
same,SPOT peptide array binding signal intensity,ScHse1,13
same,SPOT peptide array binding signal intensity,ScLsb1,2.5
same,SPOT peptide array binding signal intensity,ScLsb2,0.5
same,SPOT peptide array binding signal intensity,ScLsb3,1400
same,SPOT peptide array binding signal intensity,ScLsb4,5
same,SPOT peptide array binding signal intensity,ScMyo3,5.25
same,SPOT peptide array binding signal intensity,ScMyo5,≤ 0
same,SPOT peptide array binding signal intensity,ScNbp2,51
same,SPOT peptide array binding signal intensity,ScPex13,133
same,SPOT peptide array binding signal intensity,ScRvs167,3.33
same,SPOT peptide array binding signal intensity,ScSho1,41
same,SPOT peptide array binding signal intensity,ScSla1-D1-D2,57.5
same,SPOT peptide array binding signal intensity,ScSla1-D3,28
same,SPOT peptide array binding signal intensity,SpAbp1-D1,85
same,SPOT peptide array binding signal intensity,SpBbc1,5.5
same,SPOT peptide array binding signal intensity,SpBzz1-D1,320
same,SPOT peptide array binding signal intensity,SpBzz1-D2,2
same,SPOT peptide array binding signal intensity,SpCyk3,≤ 0
same,SPOT peptide array binding signal intensity,SpHof1,1.5
same,SPOT peptide array binding signal intensity,SpHof1-2,10.5
same,SPOT peptide array binding signal intensity,SpHof1-3,25
same,SPOT peptide array binding signal intensity,SpHse1,16.2
same,SPOT peptide array binding signal intensity,SpLsb1,12.5
same,SPOT peptide array binding signal intensity,SpLsb4,332
same,SPOT peptide array binding signal intensity,SpMyo1,8
same,SPOT peptide array binding signal intensity,SpNbp2,5
same,SPOT peptide array binding signal intensity,SpPex13,7
same,SPOT peptide array binding signal intensity,SpRvs167,≤ 0
same,SPOT peptide array binding signal intensity,SpSla1-D1-D2,5
same,SPOT peptide array binding signal intensity,SpSla1-D3,1
